Reference: PubChem BioAssay (NCATS)
Values joined by “and” are separate entries in the source; they are usually repeats but may differ in a detail not shown here. Equal entries are not always repeated. Results filed as inconclusive are left out. A call without a number means that no potency is given here. Active and inactive are the calls of the source. Unless noted, the call rests on the fitted dose curve; in most records, active means well fitted curve in the direction sought with a large enough effect; inconclusive means small, poorly fitted or top-dose-only effect, or another doubt; inactive means no such curve, though single readings can be large; an effect the other way counts as inactive or inconclusive.

Experiments:
[1] = MultiTox-Fluor Cytotoxicity Assay - LYMP1-001 - Live Cells (AID 947)
[2] = Cell Viability - LYMP1-002 - Assay at 16 hr (AID 948)
Procedure, shortened: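 ATP luminescence (CellTiter-Glo) was measured after 16 hr compound exposure at 37 C of 2500 lymphoblastoid LYMP1-002 cells per well. Concentration-response curves were fitted with the Hill equation to give AC50.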

[3] = Cell Viability - LYMP2-003 (AID 965);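 further: cells exposed to compounds for 24 h before reading; nearly all actives have a fitted effect of over 50% in size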
Procedure, shortened: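 CellTiter-Glo luminescence quantified ATP loss after 24 h compound treatment of LYMP2-003 lymphoblastoid cells at 37 C. Titration series were fitted with the standard Hill equation to give AC50.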

[4] = Cell Viability - LYMP2-008 (AID 980); further: nearly all actives have a fitted effect of over 60% in size
Procedure, shortened: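 Acute cytotoxicity is scored as concentration-dependent loss of cellular ATP in a human lymphoblastoid line after 24 hr treatment at 37 C. ATP is quantified by luciferase luminescence.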

[5] = biological target: Glucocorticoid receptor (Homo sapiens) (UniProt P04150); test: qHTS assay for small molecule agonists of glucocorticoid receptor signaling (AID 588532; active means well fitted curve in the direction sought with a large enough effect in the signal ratio, with a control signal flat; the % refers to the signal ratio); settings: HeLa MMTV-bla, beta-lactamase ratio, agonist, 18 h; stronger effect = higher value; percent of dexamethasone control, DMSO zero
Procedure, shortened: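 MMTV-bla HeLa beta-lactamase reporter cells in 1% charcoal/dextran FBS medium, compounds up to 92 uM for 18 h at 37 C, CCF4 readout; normalized to 0.1 uM dexamethasone (100%), EC50 and efficacy from Hill fits.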

[6] = biological target: Peroxisome proliferator-activated receptor delta (Homo sapiens) (UniProt Q03181); test: qHTS assay for small molecule agonists of peroxisome proliferator-activated receptor delta signaling (AID 588534; calls by dose curve)
Procedure, shortened: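 Reporter cells were plated and held 5 hrs at 37 C before compounds were added. After 18 hrs at 37 C, CCF4 dye was loaded for 2 hrs at RT and fluorescence measured.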

[7] = qHTS assay for small molecule activators of the nuclear factor-kappa B (NF-kB) signaling pathway (AID 651749; active means well fitted activation curve with a large enough effect in the signal ratio; the % refers to the signal ratio; further: series mostly up to about 77 µM); settings: NF-kB-bla ME-180 cells, beta-lactamase FRET ratio, 16 h; stronger effect = higher value
Procedure, shortened: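 Incubation lasted 16 hr at 37C in 5% CO2 after 23 nL compound addition to ME-180 NF-kB-bla cells. Activation appears as beta-lactamase-mediated FRET loss.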

[8] = qHTS assay for small molecule disruptors of the mitochondrial membrane potential - 1 hr assay (AID 651754; calls by dose curve; further: nearly all actives have a fitted effect of over 35% in size)
Procedure, shortened: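 Steps: seed HepG2 cells and let attach overnight; pin-transfer compound or vehicle; incubate 1 hr at 37C; add Mito-MPS dye for 30 min; read two-channel fluorescence for monomer and aggregate forms.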

[9] = Cell Viability - LYMP2-005 (AID 967); further: series mostly up to about 92 µM
Procedure, shortened: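 LYMP2-005 human lymphoblastoid cells (2500/well) were treated with compounds for 24 h at 37 C. Intracellular ATP was then measured by CellTiter-Glo luminescence after 30 min at room temperature. AC50 values came from Hill-equation fits of qHTS concentration-response data.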

[10] = Cell Viability - LYMP1-002 - Assay at 24 hr (AID 993)
Procedure, shortened: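 qHTS, LYMP1-002 lymphoblastoid, 24 h cpd, 37 C, CellTiter-Glo ATP luminescence; AC50 via Hill eq.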

[11] = biological target: Estrogen receptor (Homo sapiens) (UniProt P03372); test: qHTS assay for small molecule antagonists of estrogen receptor alpha signaling (AID 588513; active means well fitted curve in the direction sought with a large enough effect in the signal ratio, with a control signal flat, not every such curve was filed as active; the % refers to the signal ratio)
Procedure, shortened: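 Antagonist mode: inhibition of 0.5 nM 17-beta-estradiol-driven beta-lactamase reporter in HEK 293 ER-alpha-UAS-bla cells, 18 h at 37C, CCF4 readout after 2 h at RT. Normalised to estradiol and DMSO; titration fitted to Hill.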

[12] = biological target: Bile acid receptor (Homo sapiens) (UniProt Q96RI1); test: qHTS assay for small molecule antagonists of farnesoid X receptor signaling (AID 588526; calls by dose curve)
Procedure, shortened: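 Antagonist mode: titrated compounds tested against chenodeoxycholic acid stimulation (normalized to 50 uM CDCA and DMSO) in GeneBLAzer HEK293T cells for 16 h. Beta-lactamase read by CCF4 fluorescence; IC50 from Hill fits.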

[13] = biological target: Thyroid hormone receptor beta (Homo sapiens) (UniProt P10828); test: qHTS assay for small molecule antagonists of thyroid hormone receptor beta signaling (AID 588547; active means well fitted inhibition curve with a large enough effect in the signal ratio, with a control signal flat, not every such curve was filed as active; the % refers to the signal ratio;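 further: cells stimulated with 0.4 nM T3 agonist during compound exposure; series mostly up to about 77 µM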); settings: TR-UAS-bla HEK293, beta-lactamase ratio, antagonist mode, 18 h
Procedure, shortened: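 TR-UAS-bla GripTite HEK293 cells in 2% charcoal/dextran FBS medium; compounds 0.59 nM to 92 uM with T3 at 0.4nM final, 18 h at 37 C. Beta-lactamase read by CCF4 fluorescence (460/530 nm); Hill fits gave IC50 and efficacy.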

[14] = qHTS assay for small molecule agonists of the antioxidant response element (ARE) signaling pathway (AID 651741; active means well fitted activation curve with a large enough effect in the signal ratio; the % refers to the signal ratio; further: potency means the concentration at half of the fitted maximal effect)
Procedure, shortened: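 HepG2 ARE-bla cells plated at 2,000 cells/well and incubated 5 h at 37 C/5% CO2 received 23 nL compound in DMSO. After 16 h at 37 C, LiveBLAzer B/G FRET substrate was applied for 2 h at room temperature and fluorescence read.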

[15] = qHTS assay for small molecule disruptors of the mitochondrial membrane potential - 5 hr assay (AID 651755; calls by dose curve; further: nearly all actives have a fitted effect of over 40% in size; further: potency means the concentration at half of the fitted maximal effect)
Procedure, shortened: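 HepG2 cells (2,000/well), attached overnight, exposed to compound 5 hr at 37C, then Mito-MPS dye 30 min. Fluorescence read for monomers (490/535 nm) and aggregates (540/590 nm).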

[16] = biological target: Glucocorticoid receptor (Homo sapiens) (UniProt P04150); test: qHTS assay for small molecule antagonists of glucocorticoid receptor signaling (AID 588533; active means well fitted inhibition curve with a large enough effect in the signal ratio, with a control signal flat, not every such curve was filed as active; the % refers to the signal ratio;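 further: cells stimulated with 2 nM dexamethasone as agonist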)
Procedure, shortened: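 Antagonist-mode qHTS: compound titrations added to GRE-bla HeLa cells, then dexamethasone 2 nM final; 18 h, 37 C. CCF4 FRET fluorescence normalized to dexamethasone and DMSO; IC50 from Hill fit.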

[17] = qHTS assay for small molecule antagonists of peroxisome proliferator-activated receptor delta signaling (AID 588535; active means well fitted inhibition curve with a large enough effect in the signal ratio, with a control signal flat, not every such curve was filed as active; the % refers to the signal ratio;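 on max response: cells co-treated with a PPAR-delta agonist as stimulator during compound exposure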); settings: HEK293T PPARd-UAS-bla, beta-lactamase FRET ratio, 18 h; 460 nm channel
Procedure, shortened: (§1)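 Cells were seeded at 4000 per well in assay medium containing 2% charcoal/dextran FBS and held 5 hrs at 37 C. Compounds were then added for 18 hrs. CCF4 substrate was applied for 2 hrs at room temperature before fluorescence reading.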

[18] = biological target: Peroxisome proliferator-activated receptor gamma (Homo sapiens) (UniProt P37231); test: qHTS assay for small molecule antagonists of peroxisome proliferator-activated receptor gamma signaling (AID 588537; active means well fitted inhibition curve with a large enough effect in the signal ratio, with a control signal flat, not every such curve was filed as active; the % refers to the signal ratio;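 further: reporter cells co-stimulated with 50 nM rosiglitazone agonist during compound treatment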)
Procedure, shortened: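 Step one: plate 3000 HEK293 UAS-bla cells per well in medium with 1% stripped serum and hold 6-6.5 h at 37 C. Step two: add compound and 50 nM agonist for 16 h. Step three: CCF4 loading, fluorescence read.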

[19] = biological target: Peroxisome proliferator-activated receptor delta (Homo sapiens) (UniProt Q03181); test: qHTS assay for small molecule antagonists of peroxisome proliferator-activated receptor delta signaling (AID 588535);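 on max response: cells co-treated with a PPAR-delta agonist as stimulator during compound exposure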
Procedure, shortened: as §1

[20] = qHTS assay for small molecule activators of the p53 signaling pathway (AID 651743; active means well fitted activation curve with a large enough effect in the signal ratio, not every such curve was filed as active; the % refers to the signal ratio; further: series mostly up to about 92 µM); settings: HCT-116 p53RE-bla, beta-lactamase FRET ratio, 16 h; activation: stronger effect = higher value
Procedure, shortened: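 HCT-116 p53RE-bla, 4,000 cells/well; 5 h settle; cpd/DMSO 16 h, 37 C; LiveBLAzer B/G 2 h RT; fluorescence intensity.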

Sequence of Bile acid receptor (Homo sapiens) (Q96RI1 whole entry, looked up): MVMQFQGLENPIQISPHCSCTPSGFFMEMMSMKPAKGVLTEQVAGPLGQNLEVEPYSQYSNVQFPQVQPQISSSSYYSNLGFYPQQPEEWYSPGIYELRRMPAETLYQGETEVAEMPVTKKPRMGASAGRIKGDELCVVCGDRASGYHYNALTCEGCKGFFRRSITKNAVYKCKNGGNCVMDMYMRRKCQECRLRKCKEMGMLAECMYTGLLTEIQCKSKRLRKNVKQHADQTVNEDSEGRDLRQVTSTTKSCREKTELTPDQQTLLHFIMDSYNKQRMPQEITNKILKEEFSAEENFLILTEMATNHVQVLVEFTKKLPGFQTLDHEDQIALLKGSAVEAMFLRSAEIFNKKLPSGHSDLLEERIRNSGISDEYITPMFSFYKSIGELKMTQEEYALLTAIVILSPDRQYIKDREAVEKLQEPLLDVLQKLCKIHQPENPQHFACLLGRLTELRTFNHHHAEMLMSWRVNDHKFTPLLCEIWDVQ
Sequence of Peroxisome proliferator-activated receptor gamma (Homo sapiens) (P37231 whole entry, looked up): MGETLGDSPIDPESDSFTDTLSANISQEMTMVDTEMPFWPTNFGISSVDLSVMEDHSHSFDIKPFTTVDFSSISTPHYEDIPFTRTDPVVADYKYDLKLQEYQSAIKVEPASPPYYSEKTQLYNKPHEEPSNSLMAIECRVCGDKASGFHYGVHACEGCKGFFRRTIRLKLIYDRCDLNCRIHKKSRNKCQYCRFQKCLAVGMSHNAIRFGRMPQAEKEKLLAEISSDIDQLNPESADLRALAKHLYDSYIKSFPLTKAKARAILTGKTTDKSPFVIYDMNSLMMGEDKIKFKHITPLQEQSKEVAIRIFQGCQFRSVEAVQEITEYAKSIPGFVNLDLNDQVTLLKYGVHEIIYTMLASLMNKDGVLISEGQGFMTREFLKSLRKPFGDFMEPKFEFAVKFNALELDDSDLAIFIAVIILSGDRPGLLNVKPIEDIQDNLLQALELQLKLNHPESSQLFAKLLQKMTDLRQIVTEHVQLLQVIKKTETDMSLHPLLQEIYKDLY
Sequence of Glucocorticoid receptor (Homo sapiens) (P04150 whole entry, looked up): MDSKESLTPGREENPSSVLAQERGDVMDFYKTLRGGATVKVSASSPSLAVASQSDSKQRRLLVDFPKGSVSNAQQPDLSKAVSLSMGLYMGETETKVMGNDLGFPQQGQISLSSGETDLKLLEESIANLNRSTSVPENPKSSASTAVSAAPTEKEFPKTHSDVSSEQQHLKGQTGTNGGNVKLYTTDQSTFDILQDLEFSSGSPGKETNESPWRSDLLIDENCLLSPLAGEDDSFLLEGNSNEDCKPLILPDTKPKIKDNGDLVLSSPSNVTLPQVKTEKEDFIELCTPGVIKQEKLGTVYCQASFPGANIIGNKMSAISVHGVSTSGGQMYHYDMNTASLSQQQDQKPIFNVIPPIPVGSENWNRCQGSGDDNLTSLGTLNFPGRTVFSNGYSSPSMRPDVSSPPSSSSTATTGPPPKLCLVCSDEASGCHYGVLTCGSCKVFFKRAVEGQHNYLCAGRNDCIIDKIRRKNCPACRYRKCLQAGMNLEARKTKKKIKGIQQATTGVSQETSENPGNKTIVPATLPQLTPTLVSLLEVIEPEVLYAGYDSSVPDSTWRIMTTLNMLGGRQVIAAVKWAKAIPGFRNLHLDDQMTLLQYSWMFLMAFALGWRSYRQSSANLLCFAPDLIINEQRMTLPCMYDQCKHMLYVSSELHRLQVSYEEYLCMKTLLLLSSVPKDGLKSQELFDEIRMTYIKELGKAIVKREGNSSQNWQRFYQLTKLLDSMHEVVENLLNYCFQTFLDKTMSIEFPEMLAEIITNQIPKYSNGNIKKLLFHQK
Sequence of Thyroid hormone receptor beta (Homo sapiens) (P10828 whole entry, looked up): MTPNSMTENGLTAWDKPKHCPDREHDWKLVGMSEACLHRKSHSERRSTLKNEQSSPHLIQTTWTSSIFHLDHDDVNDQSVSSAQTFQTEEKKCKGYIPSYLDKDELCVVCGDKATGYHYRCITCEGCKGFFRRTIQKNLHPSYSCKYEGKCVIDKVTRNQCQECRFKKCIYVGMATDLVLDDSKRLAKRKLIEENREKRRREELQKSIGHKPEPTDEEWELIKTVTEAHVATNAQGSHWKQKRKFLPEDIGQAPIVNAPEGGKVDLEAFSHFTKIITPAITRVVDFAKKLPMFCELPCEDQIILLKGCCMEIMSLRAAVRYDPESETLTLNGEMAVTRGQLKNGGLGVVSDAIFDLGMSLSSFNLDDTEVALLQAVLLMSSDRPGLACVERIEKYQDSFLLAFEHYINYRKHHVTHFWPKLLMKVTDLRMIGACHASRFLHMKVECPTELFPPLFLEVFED
Sequence of Estrogen receptor (Homo sapiens) (P03372 whole entry, looked up): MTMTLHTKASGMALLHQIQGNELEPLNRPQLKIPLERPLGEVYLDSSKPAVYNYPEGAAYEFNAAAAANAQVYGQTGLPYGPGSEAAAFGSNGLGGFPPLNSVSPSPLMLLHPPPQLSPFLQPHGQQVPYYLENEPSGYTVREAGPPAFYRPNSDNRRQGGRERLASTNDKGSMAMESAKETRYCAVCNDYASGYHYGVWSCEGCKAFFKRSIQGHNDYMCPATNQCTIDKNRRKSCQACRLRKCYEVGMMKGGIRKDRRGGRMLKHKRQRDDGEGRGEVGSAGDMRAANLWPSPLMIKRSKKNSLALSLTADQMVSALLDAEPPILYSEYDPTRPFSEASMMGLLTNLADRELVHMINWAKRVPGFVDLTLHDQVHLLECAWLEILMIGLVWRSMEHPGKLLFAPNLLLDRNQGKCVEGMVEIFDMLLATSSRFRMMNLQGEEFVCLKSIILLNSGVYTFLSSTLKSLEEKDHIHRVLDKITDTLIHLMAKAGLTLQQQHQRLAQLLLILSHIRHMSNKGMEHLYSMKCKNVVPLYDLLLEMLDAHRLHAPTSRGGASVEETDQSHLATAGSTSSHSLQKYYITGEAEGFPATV
Sequence of Peroxisome proliferator-activated receptor delta (Homo sapiens) (Q03181 whole entry, looked up): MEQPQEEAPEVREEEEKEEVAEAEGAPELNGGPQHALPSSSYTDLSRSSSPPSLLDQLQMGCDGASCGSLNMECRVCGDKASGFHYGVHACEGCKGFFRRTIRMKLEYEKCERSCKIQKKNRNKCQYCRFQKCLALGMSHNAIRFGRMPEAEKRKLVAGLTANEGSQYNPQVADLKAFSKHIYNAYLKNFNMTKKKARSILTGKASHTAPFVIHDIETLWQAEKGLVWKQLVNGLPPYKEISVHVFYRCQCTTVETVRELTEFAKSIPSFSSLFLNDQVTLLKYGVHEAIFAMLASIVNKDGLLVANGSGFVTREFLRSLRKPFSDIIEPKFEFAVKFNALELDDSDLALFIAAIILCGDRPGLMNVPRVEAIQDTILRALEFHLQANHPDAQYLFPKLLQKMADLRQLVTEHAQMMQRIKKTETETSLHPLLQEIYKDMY

Row | Structure (SMILES) | outcome [1] | outcome [2] | Potency [3] | Potency [4] | activation [5] | outcome [6] | activation [7] | Potency [8] | Potency [9] | Potency [10] | Potency [11] | outcome [12] | activity change % (negative = inhibition) [13] | Potency [14] | Potency [15] | outcome [16] | max response [17] | Potency [18] | outcome [19] | activation [20]
1 | Clc1cc(Cl)c(Cl)c(Cl)c1 | inactive | inactive | inactive | inactive | 16.9% (inactive) | inactive | -0.964% (inactive) | inactive | – | – | – | – | – | – | – | – | – | – | – | –
2 | N#CCBr | inactive | inactive | inactive | – | -5.38% (inactive) | – | 0.342% (inactive) | inactive | inactive | inactive | inactive | inactive | 11.7% (inactive) | 16.8 µM (active) | inactive | – | – | – | – | –
3 | CC(C)(C)c1ccccc1O | inactive | inactive | inactive | inactive | 2.08% (inactive) and 7.02% (inactive) | inactive | -0.0104% (inactive) and -1.11% (inactive) | – | inactive | inactive | – | – | 3.5% (inactive) and 10.7% (inactive) | inactive | – | inactive | 11% and 14.4% | inactive | – | –
4 | Cc1coc2c1CCC(C)C2 (centres undefined) | – | inactive | inactive | – | 1.47% (inactive) | inactive | -0.0074% (inactive) | inactive | – | inactive | inactive | – | 22.1% (inactive) | – | inactive | inactive | -2.44% | – | inactive | –
5 | ClC(Cl)C(Cl)Cl | – | inactive | inactive | – | 1.52% (inactive) | – | -0.991% (inactive) | inactive | inactive | inactive | inactive | inactive | 0.5% (inactive) | inactive | – | inactive | – | – | – | -4.56% (inactive)
6 | CC(C)Br | inactive | inactive | – | inactive | – | – | – | – | inactive | inactive | inactive | inactive | – | inactive | inactive | inactive | – | inactive | – | -2.41% (inactive)
7 | C=CCc1cc(OC)c2c(c1)OCO2 | inactive | inactive | inactive | – | -4.93% (inactive) | inactive | -0.352% (inactive) | inactive | inactive | inactive | – | – | 4.98% (inactive) | – | inactive | inactive | – | – | – | –
8 | Cl/C=C\Cl | inactive | – | inactive | – | 16.7% (inactive) | inactive | 0.0953% (inactive) | inactive | inactive | inactive | inactive | – | 0.348% (inactive) | – | – | inactive | -22.4% | – | – | 1.35% (inactive)
9 | C=COC(C)=O | – | inactive | inactive | inactive | – | – | -0.411% (inactive) | inactive | inactive | inactive | – | – | 0.373% (inactive) | – | – | – | – | – | – | –
10 | CC(=O)NNc1ccccc1 | inactive | inactive | – | inactive | – | – | – | inactive | inactive | inactive | – | inactive | – | – | inactive | – | 50% | – | inactive | –
11 | Cc1cccc(N)c1C | inactive | inactive | inactive | inactive | – | inactive | -0.847% (inactive) | – | – | inactive | inactive | inactive | – | inactive | inactive | inactive | – | – | – | –
12 | NNC(N)=S | – | inactive | inactive | – | 0.137% (inactive) | – | 0.227% (inactive) | – | – | inactive | inactive | inactive | – | – | inactive | – | – | inactive | – | –
13 | OCCCCO | inactive | inactive | inactive | inactive | -5.33% (inactive) | – | -0.721% (inactive) | inactive | inactive | inactive | – | inactive | – | inactive | inactive | inactive | -23.5% | inactive | inactive | –
14 | O=[N+]([O-])c1ccc(Cl)c(Cl)c1Cl | inactive | inactive | – | inactive | – | inactive | 0.972% (inactive) | – | inactive | inactive | inactive | – | – | – | inactive | – | -19.7% | – | inactive | -2.43% (inactive)
15 | Cc1cnc[nH]1 | inactive | inactive | inactive | – | -8.66% (inactive) | – | -0.55% (inactive) | inactive | inactive | inactive | – | inactive | 8% (inactive) | inactive | inactive | inactive | – | – | – | -6.55% (inactive)
16 | CCCCCc1cc(O)cc(O)c1 | inactive | inactive | inactive | – | – | inactive | – | – | – | inactive | – | inactive | -2.41% (inactive) | 42.2 µM (active) | 37.6 µM (active) | – | – | – | – | -2.37% (inactive)
17 | O=P(OCCCl)(OCCCl)OCCCl | inactive | inactive | – | inactive | – | inactive | – | – | inactive | inactive | – | inactive | 2.42% (inactive) | inactive | inactive | inactive | 19.2% | – | – | –
18 | CCCCOC(=O)c1ccccc1N | inactive | – | – | – | -1.38% (inactive) | inactive | -0.998% (inactive) | – | inactive | – | – | – | – | – | inactive | inactive | -36.1% | – | inactive | –
19 | CN(C)N=O | inactive | inactive | – | inactive | -2.94% (inactive) | – | -0.838% (inactive) | – | – | – | – | inactive | 11.5% (inactive) | inactive | inactive | inactive | – | – | – | -2.39% (inactive)
20 | Nn1cnnc1 | inactive | – | inactive | – | -5.65% (inactive) | – | -1.28% (inactive) | inactive | inactive | – | inactive | – | 12.8% (inactive) | – | – | inactive | -17.8% | inactive | inactive | 0.253% (inactive)
